Laboratory results reported in the supplement of paper PMC10849652.
About 7,900 targets were measured; listed, in parts, are those with a hit and a random draw of the rest. About 0.6% of all pairs of compound and target were hits.

How the values were obtained:
Assay in all cases: log2 fold change, soluble protein after heating vs DMSO (PISA); higher = thermal stabilisation; K562 cells, 10 uM, 30 min; active = over 0.2 and 3.5 SD of the protein, either way, in both replicates (recomputed)
saracatinib = compound: CN1CCN(CCOc2cc(OC3CCOCC3)c3c(Nc4c(Cl)ccc5c4OCO5)ncnc3c2)CC1 [saracatinib]
In short: (§1)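 Aliquots of K562 cells (2×10^6 cells/mL) treated with 10 μM compound for 30 min were heated for 3 min over 48°C-58°C. After pooling and extraction in PBS with 0.5% NP-40 at 4°C, soluble protein from a 21,000xg, 90 min spin was quantified by TMTpro 16plex LC-MS/MS with channel sums equalised. Thermal stability is expressed against control samples, from duplicates, as a log2 fold change.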

sotrastaurin = compound: CN1CCN(c2nc(C3=C(c4c[nH]c5ccccc45)C(=O)NC3=O)c3ccccc3n2)CC1 [sotrastaurin]
In short: as §1

alvocidib = compound: CN1CC[C@H](c2c(O)cc(O)c3c(=O)cc(-c4ccccc4Cl)oc23)[C@H](O)C1 [alvocidib]
In short: as §1

Tubastatin A = compound: CN1CCc2c(c3ccccc3n2Cc2ccc(C(=O)NO)cc2)C1 [Tubastatin A]
In short: as §1

[1] = compound: CNC(=O)C1=CC=CC=C1NC2=NC(=NC=C2Cl)NC3=C(C=C(C=C3)N4CCOCC4)OC
In short: as §1

defactinib = compound: CNC(=O)c1ccc(Nc2ncc(C(F)(F)F)c(NCc3nccnc3N(C)S(C)(=O)=O)n2)cc1 [defactinib]
In short: as §1

rucaparib = compound: CNCc1ccc(-c2[nH]c3cc(F)cc4c3c2CCNC4=O)cc1 [rucaparib]
In short: as §1

[2] = compound: CNc1nc(-c2ccc3c(N)n[nH]c3c2)cc(N2C[C@@H](C(=O)NC3CCCCC3)CC[C@H]2C)n1
In short: as §1

encorafenib = compound: COC(=O)N[C@@H](C)CNc1nccc(-c2cn(C(C)C)nc2-c2cc(Cl)cc(NS(C)(=O)=O)c2F)n1 [encorafenib]
In short: as §1

[3] = compound: COC(=O)[C@H](CCSC)NC(=O)C1=C(C=C(C=C1)NC[C@H](CS)N)C2=CC=CC=C2
In short: as §1

[4] = compound: COC1=CC=C(C=C1)CN2C=CC3=C2C=C(C=C3)C(=O)NO
In short: as §1

filanesib = compound: CON(C)C(=O)N1N=C(c2cc(F)ccc2F)S[C@@]1(CCCN)c1ccccc1 [filanesib]
In short: as §1

zotarolimus = compound: CO[C@H]1C[C@@H]2CC[C@@H](C)[C@@](O)(O2)C(=O)C(=O)N2CCCC[C@H]2C(=O)O[C@H]([C@H](C)C[C@@H]2CC[C@H](n3cnnn3)[C@H](OC)C2)CC(=O)[C@H](C)/C=C(\C)[C@@H](O)[C@@H](OC)C(=O)[C@H](C)C[C@H](C)/C=C/C=C/C=C/1C [zotarolimus]
In short: as §1

idasanutlin = compound: COc1cc(C(=O)O)ccc1NC(=O)[C@@H]1N[C@@H](CC(C)(C)C)[C@](C#N)(c2ccc(Cl)cc2F)[C@H]1c1cccc(Cl)c1F [idasanutlin]
In short: as §1

alisertib = compound: COc1cc(Nc2ncc3c(n2)-c2ccc(Cl)cc2C(c2c(F)cccc2OC)=NC3)ccc1C(=O)O [alisertib]
In short: as §1

[5] = compound: COc1cc2nc(-c3cc(F)ccc3O)nc(N[C@@H]3CNC[C@H]3C(C)(C)O)c2cc1OC
In short: as §1

gefitinib = compound: COc1cc2ncnc(Nc3ccc(F)c(Cl)c3)c2cc1OCCCN1CCOCC1 [gefitinib]
In short: as §1

[6] = compound: COc1cccc2cc(-c3nc([C@H]4CC[C@H](C(=O)O)CC4)n4ncnc(N)c34)[nH]c12
In short: as §1

lapatinib = compound: CS(=O)(=O)CCNCc1ccc(-c2ccc3ncnc(Nc4ccc(OCc5cccc(F)c5)c(Cl)c4)c3c2)o1 [lapatinib]
In short: as §1

pictilisib = compound: CS(=O)(=O)N1CCN(Cc2cc3nc(-c4cccc5[nH]ncc45)nc(N4CCOCC4)c3s2)CC1 [pictilisib]
In short: as §1

Measured: log2 fold change

PCBP1 (UniProt Q15365)
inactive: saracatinib 0.009 | sotrastaurin -0.073 | alvocidib -0.119 | Tubastatin A 0.013 | [1] -0.015 | defactinib -0.151 | rucaparib -0.015 | [2] 0.03 | encorafenib 0.052 | [3] -0.034 | [4] 0.076 | filanesib -0.036 | zotarolimus 0.102 | idasanutlin -0.044 | alisertib -0.015 | [5] -0.014 | gefitinib -0.003 | [6] -0.003 | lapatinib -0.022 | pictilisib -0.036

PITRM1 isoform 2 (UniProt Q5JRX3)
Chain of UniProt Q5JRX3 (Q5JRX3 whole entry, looked up): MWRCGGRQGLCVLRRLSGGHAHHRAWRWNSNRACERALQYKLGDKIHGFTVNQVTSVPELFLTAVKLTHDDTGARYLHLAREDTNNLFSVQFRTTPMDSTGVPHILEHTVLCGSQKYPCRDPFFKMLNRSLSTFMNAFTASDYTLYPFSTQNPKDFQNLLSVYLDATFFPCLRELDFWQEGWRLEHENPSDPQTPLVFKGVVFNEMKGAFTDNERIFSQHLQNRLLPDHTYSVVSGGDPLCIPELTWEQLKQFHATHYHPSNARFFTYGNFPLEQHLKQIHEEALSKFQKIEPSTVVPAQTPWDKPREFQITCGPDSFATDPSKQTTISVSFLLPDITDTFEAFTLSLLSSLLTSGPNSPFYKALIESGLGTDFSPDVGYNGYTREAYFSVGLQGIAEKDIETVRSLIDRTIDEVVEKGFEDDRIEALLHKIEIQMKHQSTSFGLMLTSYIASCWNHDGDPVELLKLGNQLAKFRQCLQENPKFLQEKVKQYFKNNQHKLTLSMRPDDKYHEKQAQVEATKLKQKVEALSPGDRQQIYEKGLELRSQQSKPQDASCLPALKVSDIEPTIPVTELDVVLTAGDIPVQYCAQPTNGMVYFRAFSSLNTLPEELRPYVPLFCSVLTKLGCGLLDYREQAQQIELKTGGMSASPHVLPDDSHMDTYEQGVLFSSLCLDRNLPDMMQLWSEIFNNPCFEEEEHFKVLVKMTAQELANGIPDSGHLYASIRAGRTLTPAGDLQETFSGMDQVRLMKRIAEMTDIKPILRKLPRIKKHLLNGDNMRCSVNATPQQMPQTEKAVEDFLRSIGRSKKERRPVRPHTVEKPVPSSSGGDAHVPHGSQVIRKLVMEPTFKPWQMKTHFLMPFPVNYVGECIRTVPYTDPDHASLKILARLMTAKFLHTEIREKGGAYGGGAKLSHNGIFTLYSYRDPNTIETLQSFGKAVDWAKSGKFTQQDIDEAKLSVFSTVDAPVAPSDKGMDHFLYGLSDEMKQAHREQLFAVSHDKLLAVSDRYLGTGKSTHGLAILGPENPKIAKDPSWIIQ
active: filanesib -0.229
inactive: saracatinib -0.016 | sotrastaurin -0.045 | alvocidib -0.022 | Tubastatin A 0.009 | [1] -0.027 | defactinib -0.034 | rucaparib -0.051 | [2] 0.09 | encorafenib -0.032 | [3] -0.005 | [4] -0.097 | zotarolimus 0.124 | idasanutlin -0.047 | alisertib -0.009 | [5] -0.026 | gefitinib 0.137 | [6] 0.035 | lapatinib -0.04 | pictilisib -0.032

PFAS (UniProt O15067)
Chain of UniProt O15067 (O15067 whole entry, looked up): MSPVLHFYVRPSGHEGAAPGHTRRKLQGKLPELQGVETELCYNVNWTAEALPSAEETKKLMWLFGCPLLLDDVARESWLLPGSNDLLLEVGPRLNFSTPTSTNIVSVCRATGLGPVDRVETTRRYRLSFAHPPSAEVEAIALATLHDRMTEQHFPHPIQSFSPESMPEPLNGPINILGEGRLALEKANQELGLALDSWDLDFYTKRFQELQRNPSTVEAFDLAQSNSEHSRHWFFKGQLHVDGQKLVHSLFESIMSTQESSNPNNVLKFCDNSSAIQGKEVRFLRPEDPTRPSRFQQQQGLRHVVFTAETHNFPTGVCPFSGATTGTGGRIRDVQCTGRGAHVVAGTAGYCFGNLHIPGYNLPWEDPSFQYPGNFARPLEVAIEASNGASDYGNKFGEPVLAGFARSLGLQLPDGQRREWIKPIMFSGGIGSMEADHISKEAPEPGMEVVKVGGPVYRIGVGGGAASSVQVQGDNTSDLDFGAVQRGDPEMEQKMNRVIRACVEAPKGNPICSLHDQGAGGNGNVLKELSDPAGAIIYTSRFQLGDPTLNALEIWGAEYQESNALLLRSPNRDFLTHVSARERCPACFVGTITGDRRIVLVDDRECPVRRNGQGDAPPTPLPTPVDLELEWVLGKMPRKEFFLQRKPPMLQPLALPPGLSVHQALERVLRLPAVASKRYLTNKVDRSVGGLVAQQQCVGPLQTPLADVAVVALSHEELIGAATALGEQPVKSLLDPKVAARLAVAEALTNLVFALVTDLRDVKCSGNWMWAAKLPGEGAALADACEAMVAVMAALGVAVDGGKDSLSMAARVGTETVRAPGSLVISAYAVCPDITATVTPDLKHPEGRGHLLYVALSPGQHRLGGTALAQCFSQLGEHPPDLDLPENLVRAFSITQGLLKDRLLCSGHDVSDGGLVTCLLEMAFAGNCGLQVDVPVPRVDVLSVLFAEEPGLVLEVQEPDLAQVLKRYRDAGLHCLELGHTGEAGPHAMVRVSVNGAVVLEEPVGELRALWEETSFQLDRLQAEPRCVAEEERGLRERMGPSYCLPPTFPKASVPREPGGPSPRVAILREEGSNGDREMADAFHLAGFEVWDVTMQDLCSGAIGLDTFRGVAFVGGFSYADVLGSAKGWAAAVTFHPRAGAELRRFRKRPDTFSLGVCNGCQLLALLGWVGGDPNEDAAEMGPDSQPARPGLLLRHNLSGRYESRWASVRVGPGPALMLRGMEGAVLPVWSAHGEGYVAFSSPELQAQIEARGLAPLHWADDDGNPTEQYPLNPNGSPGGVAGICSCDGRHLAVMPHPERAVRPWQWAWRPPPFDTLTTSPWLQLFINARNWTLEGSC
inactive: saracatinib -0.043 | sotrastaurin 0 | alvocidib -0.066 | Tubastatin A 0.046 | defactinib -0.029 | rucaparib 0 | [2] 0.251 | encorafenib 0.011 | [3] -0.075 | [4] 0.149 | filanesib -0.045 | zotarolimus 0.069 | idasanutlin 0.085 | alisertib 0.029 | [5] 0.26 | gefitinib -0.005 | [6] 0.013 | lapatinib -0.063
active: [1] -0.324 | pictilisib -0.449

PGM3 isoform 4 (UniProt O95394)
Chain of UniProt O95394 (O95394 whole entry, looked up): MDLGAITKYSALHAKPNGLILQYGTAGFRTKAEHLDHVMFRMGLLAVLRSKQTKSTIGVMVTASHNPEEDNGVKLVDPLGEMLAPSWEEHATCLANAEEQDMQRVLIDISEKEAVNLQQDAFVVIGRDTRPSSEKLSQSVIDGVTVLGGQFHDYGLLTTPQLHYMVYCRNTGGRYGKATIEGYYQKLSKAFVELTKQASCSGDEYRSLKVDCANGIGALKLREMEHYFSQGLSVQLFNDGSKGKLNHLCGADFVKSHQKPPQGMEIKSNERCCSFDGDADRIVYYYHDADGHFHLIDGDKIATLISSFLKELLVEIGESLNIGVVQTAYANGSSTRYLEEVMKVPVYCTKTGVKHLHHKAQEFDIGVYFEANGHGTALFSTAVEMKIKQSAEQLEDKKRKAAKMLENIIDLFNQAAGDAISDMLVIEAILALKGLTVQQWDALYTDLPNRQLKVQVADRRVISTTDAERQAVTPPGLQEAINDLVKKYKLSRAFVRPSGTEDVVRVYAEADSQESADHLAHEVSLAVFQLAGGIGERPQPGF
inactive: saracatinib -0.028 | sotrastaurin -0.018 | alvocidib -0.062 | Tubastatin A 0.03 | [1] -0.011 | defactinib -0.019 | rucaparib -0.013 | [2] 0.067 | encorafenib 0.024 | [3] -0.022 | [4] 0.052 | filanesib -0.135 | zotarolimus 0.007 | idasanutlin -0.079 | alisertib -0.007 | [5] 0 | gefitinib -0.028 | [6] -0.01 | lapatinib -0.014 | pictilisib -0.047

PDE2A (UniProt O00408)
inactive: saracatinib -0.011 | sotrastaurin -0.005 | alvocidib -0.003 | Tubastatin A 0.208 | [1] 0.01 | defactinib -0.094 | rucaparib -0.051 | [2] -0.065 | encorafenib -0.064 | [3] -0.042 | [4] 0.172 | filanesib -0.118 | zotarolimus 0.001 | idasanutlin -0.089 | alisertib -0.053 | [5] 0.134 | gefitinib -0.004 | [6] 0.027 | lapatinib -0.014 | pictilisib 0.148

PRKAA1 isoform 2 (UniProt Q13131)
inactive: saracatinib 0.027 | sotrastaurin 0.033 | alvocidib -0.032 | Tubastatin A -0.015 | [1] -0.19 | defactinib -0.048 | rucaparib -0.006 | [2] -0.047 | encorafenib 0.02 | [3] -0.004 | [4] 0.029 | filanesib -0.043 | zotarolimus -0.007 | idasanutlin 0.013 | alisertib -0.047 | [5] -0.014 | gefitinib 0.004 | [6] 0.016 | lapatinib -0.008 | pictilisib -0.03

PPP2R5E (UniProt Q16537)
Chain of UniProt Q16537 (Q16537 whole entry, looked up): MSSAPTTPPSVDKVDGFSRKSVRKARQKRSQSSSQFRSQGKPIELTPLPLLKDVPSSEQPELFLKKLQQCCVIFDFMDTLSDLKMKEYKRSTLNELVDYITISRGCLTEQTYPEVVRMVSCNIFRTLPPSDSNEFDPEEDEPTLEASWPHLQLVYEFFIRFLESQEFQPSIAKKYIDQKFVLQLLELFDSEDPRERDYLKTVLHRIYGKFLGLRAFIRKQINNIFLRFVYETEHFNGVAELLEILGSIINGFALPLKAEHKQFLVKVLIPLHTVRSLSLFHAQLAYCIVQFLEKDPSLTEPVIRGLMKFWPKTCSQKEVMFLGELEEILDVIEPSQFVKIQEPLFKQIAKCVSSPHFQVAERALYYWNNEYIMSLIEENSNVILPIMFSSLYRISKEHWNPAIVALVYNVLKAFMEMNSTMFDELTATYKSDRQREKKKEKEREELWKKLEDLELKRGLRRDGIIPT
inactive: saracatinib -0.077 | sotrastaurin 0.012 | alvocidib -0.069 | Tubastatin A 0.005 | [1] 0.083 | defactinib -0.025 | rucaparib -0.008 | [2] 0.074 | encorafenib 0.021 | [3] -0.017 | [4] -0.044 | filanesib -0.056 | zotarolimus -0.009 | idasanutlin -0.191 | alisertib -0.024 | [5] 0.205 | gefitinib 0.002 | [6] 0.033 | lapatinib -0.024 | pictilisib -0.118

POGLUT1 (UniProt Q8NBL1)
inactive: saracatinib -0.124 | sotrastaurin 0 | alvocidib 0.06 | Tubastatin A 0.009 | [1] -0.004 | defactinib 0.039 | rucaparib 0.069 | [2] -0.063 | encorafenib 0.015 | [3] 0.042 | [4] -0.086 | filanesib 0.076 | zotarolimus -0.004 | idasanutlin 0.114 | alisertib -0.051 | [5] 0.035 | gefitinib -0.046 | [6] -0.132 | lapatinib 0.036 | pictilisib -0.099

PEX16 isoform 2 (UniProt Q9Y5Y5)
inactive: saracatinib 0.038 | sotrastaurin -0.02 | alvocidib -0.141 | Tubastatin A 0.021 | [1] -0.053 | defactinib -0.106 | rucaparib 0.042 | [2] -0.04 | encorafenib 0.001 | [3] 0.05 | [4] 0.146 | filanesib -0.152 | zotarolimus 0.016 | idasanutlin -0.076 | alisertib -0.011 | [5] -0.227 | gefitinib -0.021 | [6] 0.193 | lapatinib 0.05 | pictilisib -0.089

PLSCR1 (UniProt O15162)
Chain of UniProt O15162 (O15162 whole entry, looked up): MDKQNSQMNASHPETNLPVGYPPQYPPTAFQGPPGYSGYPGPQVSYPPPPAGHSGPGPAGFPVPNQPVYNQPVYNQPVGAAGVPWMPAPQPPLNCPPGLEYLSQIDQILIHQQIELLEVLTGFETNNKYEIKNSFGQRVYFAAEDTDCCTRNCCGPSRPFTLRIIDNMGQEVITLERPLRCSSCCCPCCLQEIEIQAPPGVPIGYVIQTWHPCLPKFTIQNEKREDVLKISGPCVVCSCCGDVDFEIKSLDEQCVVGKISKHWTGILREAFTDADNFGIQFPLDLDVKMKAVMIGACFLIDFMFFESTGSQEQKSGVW
inactive: saracatinib 0.052 | sotrastaurin 0.024 | alvocidib 0.003 | Tubastatin A 0.025 | [1] -0.058 | defactinib 0.006 | rucaparib -0.015 | [2] 0.082 | encorafenib -0.006 | [3] 0.006 | [4] -0.017 | filanesib 0.01 | zotarolimus -0.012 | idasanutlin 0.033 | alisertib -0.006 | [5] -0.046 | gefitinib 0.016 | [6] 0.145 | lapatinib 0.051 | pictilisib 0.037

PRKCQ (UniProt Q04759)
inactive: saracatinib -0.034 | alvocidib -0.185 | Tubastatin A 0.017 | [1] -0.047 | defactinib -0.03 | rucaparib 0.003 | [2] 0.002 | encorafenib 0.043 | [3] -0.025 | [4] -0.044 | filanesib -0.027 | zotarolimus 0.052 | idasanutlin -0.003 | alisertib -0.018 | [5] -0.206 | gefitinib 0.021 | [6] -0.008 | lapatinib 0.041 | pictilisib -0.053
active: sotrastaurin -0.903

PIP4K2C (UniProt Q8TBX8)
inactive: saracatinib -0.049 | sotrastaurin -0.035 | alvocidib 0.54 | Tubastatin A 0.133 | [1] 0.371 | defactinib 0.527 | rucaparib 0.011 | [2] -0.042 | encorafenib 0.051 | [3] -0.113 | [4] 0.058 | filanesib -0.025 | zotarolimus -0.021 | idasanutlin -0.186 | alisertib -0.021 | gefitinib 0.115 | [6] 0.684 | lapatinib -0.043 | pictilisib 0.134
active: [5] 0.866

PSMC3 (UniProt P17980)
Chain of UniProt P17980 (P17980 whole entry, looked up): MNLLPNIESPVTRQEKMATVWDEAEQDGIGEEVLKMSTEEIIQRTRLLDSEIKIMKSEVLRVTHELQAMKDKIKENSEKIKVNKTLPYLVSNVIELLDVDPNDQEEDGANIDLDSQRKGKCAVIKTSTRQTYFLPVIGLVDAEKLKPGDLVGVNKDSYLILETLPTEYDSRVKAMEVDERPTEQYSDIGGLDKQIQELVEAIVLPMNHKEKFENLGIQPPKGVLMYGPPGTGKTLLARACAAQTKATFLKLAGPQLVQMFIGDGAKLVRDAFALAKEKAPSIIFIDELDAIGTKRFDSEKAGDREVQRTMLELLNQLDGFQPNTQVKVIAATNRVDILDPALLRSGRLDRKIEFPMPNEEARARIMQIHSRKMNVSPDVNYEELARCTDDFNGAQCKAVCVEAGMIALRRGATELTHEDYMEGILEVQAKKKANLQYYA
inactive: saracatinib -0.043 | sotrastaurin -0.035 | alvocidib 0.058 | Tubastatin A 0.011 | [1] 0 | defactinib 0.06 | rucaparib 0.033 | [2] 0.003 | encorafenib 0.026 | [3] 0.004 | [4] -0.035 | filanesib 0.043 | zotarolimus 0.001 | idasanutlin 0.045 | alisertib -0.056 | [5] -0.015 | gefitinib -0.045 | [6] -0.038 | lapatinib 0.047 | pictilisib 0.013

PRPF38A (UniProt Q8NAV1)
Chain of UniProt Q8NAV1 (Q8NAV1 whole entry, looked up): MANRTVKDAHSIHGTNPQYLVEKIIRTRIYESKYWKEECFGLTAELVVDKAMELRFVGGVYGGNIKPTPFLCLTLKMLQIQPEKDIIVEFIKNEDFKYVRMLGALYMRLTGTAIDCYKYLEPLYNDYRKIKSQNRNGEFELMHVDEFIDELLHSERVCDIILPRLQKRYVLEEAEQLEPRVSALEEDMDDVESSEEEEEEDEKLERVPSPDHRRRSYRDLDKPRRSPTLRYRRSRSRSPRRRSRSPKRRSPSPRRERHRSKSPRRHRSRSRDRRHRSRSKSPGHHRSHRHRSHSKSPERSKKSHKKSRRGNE
inactive: saracatinib 0.019 | sotrastaurin 0.016 | alvocidib -0.024 | Tubastatin A -0.024 | [1] 0.052 | defactinib -0.036 | rucaparib 0.121 | [2] -0.035 | encorafenib -0.034 | [3] -0.008 | [4] -0.113 | filanesib 0.046 | zotarolimus -0.014 | idasanutlin 0.035 | alisertib -0.033 | [5] 0.041 | gefitinib 0.009 | [6] 0.002 | lapatinib -0.035 | pictilisib 0.085

PCYT1A (UniProt P49585)
inactive: saracatinib -0.014 | sotrastaurin -0.105 | alvocidib -0.254 | Tubastatin A 0.013 | [1] 0.032 | defactinib -0.186 | rucaparib -0.127 | [2] -0.097 | encorafenib -0.001 | [3] -0.02 | [4] 0.006 | filanesib -0.005 | zotarolimus 0.035 | idasanutlin -0.015 | alisertib 0.025 | [5] -0.05 | gefitinib -0.012 | [6] -0.037 | lapatinib 0.018 | pictilisib 0.03

PMM2 (UniProt O15305)
Chain of UniProt O15305 (O15305 whole entry, looked up): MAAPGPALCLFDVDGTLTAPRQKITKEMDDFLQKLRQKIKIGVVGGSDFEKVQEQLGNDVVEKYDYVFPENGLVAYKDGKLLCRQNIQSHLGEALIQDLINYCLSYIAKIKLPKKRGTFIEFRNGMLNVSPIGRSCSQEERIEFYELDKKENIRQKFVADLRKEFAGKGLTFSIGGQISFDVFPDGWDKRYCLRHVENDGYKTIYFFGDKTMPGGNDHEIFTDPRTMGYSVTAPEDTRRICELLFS
inactive: saracatinib -0.025 | sotrastaurin 0.062 | alvocidib 0.006 | Tubastatin A -0.031 | [1] -0.183 | defactinib 0.022 | rucaparib 0.018 | [2] -0.02 | encorafenib -0.006 | [3] 0.058 | [4] -0.054 | filanesib -0.014 | zotarolimus -0.01 | idasanutlin 0.011 | alisertib 0.009 | [5] 0.071 | gefitinib 0.016 | [6] 0.034 | lapatinib -0.088 | pictilisib -0.113
